The record followed here is PubChem BioAssay AID463173 (ICCB-Longwood Screening Facility, Harvard Medical School, 2010).

SMILES strings stand for the structures. Out of some 52,000 compounds screened, about 4,300 (8.3%) were called active. The list comes from a sample in which actives are over-represented; it also holds similar structures and randomly drawn compounds. Unmarked numbers belong to inactive results. Cut-off read from the data, not from the text of the source: active = survival mostly below about 52% (no sharp cut-off); inactive = mostly above about 56%.

This experiment concerns DeltatarO mutant. Kind of experiment: S. aureus survival, RN4220 and DeltatarO strains – OD600, teichoic acid synthesis inhibitors, primary screen (AID 463173). The following applies: S. aureus RN4220 wild type/DeltatarO growth, OD600, 18 h, stronger effect = lower value, screened at 18.75 µg/mL (by protocol).
In the case of `CCOc1cc(-c2ccc(OC(=O)c3ccccc3Cl)c(OC)c2)cc(=O)c2c(C)oc(C)c12`, the survival is 69%.
In the case of `CCCCn1c(=O)nc2n(-c3ccc(F)cc3)c3ccccc3cc-2c1=O` it was 41% (active).
To `Cc1ccc(CCNC(=O)c2cc3sccc3n2Cc2ccc(F)cc2)cc1` belongs 87%; to `CCc1ccc2ncc3c(-c4ccccc4)nn(-c4ccccc4)c3c2c1`, 5% (active).
To `CCOC(=O)c1ccccc1NC(=O)CSc1nccn1Cc1ccco1` belongs 75%; to `CCC(c1nnnn1CCOC)N(Cc1cc2ccc(OC)cc2[nH]c1=O)C1CCCC1` (stereo unspecified), 92%.
In the case of `Cc1cc(Br)ccc1NC(=O)C1(S(=O)(=O)c2ccc(Cl)cc2)CC1`, the survival was 62%.
In the case of `O=C(CCSCc1ccccc1Cl)NCc1ccc(F)cc1Cl`, the survival was 8% (active).
In the case of `O=c1c2sc3ccccc3c2n(Cc2ccccc2Cl)c(=O)n1Cc1ccccc1` it was 56%; in that of `Cc1cccc(NC(=O)c2cc(S(=O)(=O)N3CCCCCC3)cn2C)c1C`, 67%; in that of `NC(=O)CN1c2cccc3cccc(c23)S1(=O)=O`, 104%.
To `CCOc1ccc(CNC(=O)c2ccc3nc(C(C)C)oc3c2)cc1` belongs 76%; to `O=C(NCC(c1ccco1)S(=O)(=O)c1cccs1)c1ccccc1` (stereo unspecified), 63%.
For `Cc1nc(C)c(-c2ccc(SCC(=O)Nc3ccc(C)c(F)c3)nn2)s1`, the survival was 93%.
In the case of `Cc1ccccc1OCC(=O)Nc1ccccc1C(=O)OCc1cc(=O)n2c(C)csc2n1` it was 94%; in that of `CCOC(=O)c1cnc2c(Cl)c(Cl)ccc2c1Nc1ccc(N(C)C)cc1`, 80%; in that of `Cc1ccc(-n2ncc3c(N4CCN(CCO)CC4)ncnc32)cc1Cl`, 101%.
In the case of `Cc1cccc(NC(=O)CSc2ncc(-c3ccccc3)[nH]2)c1C`, the survival was 51%.
In the case of `COc1ccccc1C(=O)Nc1cccc(OCc2cc(=O)n3c(C)csc3n2)c1` it was 44% (active).
To `CCOC(=O)c1cc2c(=O)n3ccccc3nc2n(CCOC)c1=NC(=O)c1c(-c2ccccc2Cl)noc1C` belongs 180%.
Consider `O=C(CSC1=Nc2ccccc2C2=NC(CCC(=O)NC3CCCCC3)C(=O)N12)Nc1cccc(Cl)c1` (stereo unspecified), for which the survival is 112%.
For the compound `O=C(NCCCN1CCN(c2ccccc2F)CC1)c1cc2c(Cl)nc3ccccc3c2s1`, the survival is 51% (active).
Consider `CCOc1ccccc1NC(=O)C1CCN(S(=O)(=O)c2ccc3[nH]c(=O)ccc3c2)CC1`, for which the survival was 63%.
`CCN1CCc2c(sc(NC(=O)c3ccc(S(=O)(=O)N(CCOC)CCOC)cc3)c2C(N)=O)C1`: the survival was 69%.
In the case of `O=C(Cn1cc(C(=O)c2cccs2)c2ccccc21)Nc1ccc(Br)cc1` it was 127%; in that of `Cc1cccc(C)c1Nc1c(-c2ccsc2)nc2ccccn12`, 43%; in that of `CCn1cc(S(=O)(=O)c2ccc(OC)cc2)c(=O)c2cc(F)c(N3CCC(C)CC3)cc21`, 83%.
For `Oc1cccc(Nc2cc(-c3ccccc3)ncn2)c1`, the survival is 63%.
In the case of `O=C(Nc1ccc(F)c(F)c1)c1nc2ncccn2n1` it was 82%.
To `CCOc1ccc(C(=O)Nc2cccc(-c3nc4cccnc4s3)c2C)cc1OCC` belongs 90%; to `O=C(COc1ccccc1Cl)Nc1ccc(-c2nc3ccccc3s2)cc1`, 52%.
In the case of `CCn1cc(S(=O)(=O)c2cc(C)cc(C)c2)c(=O)c2cc(F)c(N3CCCC3)cc21` it was 109%; in that of `O=C(NCCn1cc(SCc2ccc(F)cc2)c2ccccc21)c1c(F)cccc1F`, 53% (active); in that of `Cc1ccc(N(C)C(=O)Cn2ncc3c([nH]c4ccccc43)c2=O)cc1C`, 37% (active).
Turning to `CSc1cccc(-n2nnc(-c3nsc(NC(=O)c4cccs4)n3)c2C)c1`, the survival is 73%.
To `Cc1c(-c2ccccc2)nc2c(Cl)cccc2c1C(=O)OCC(=O)c1ccc(F)cc1` belongs 75%; to `CC(C)(C)C1CCc2nc(NC(=O)c3ccc([N+](=O)[O-])cc3)sc2C1` (stereo unspecified), 95%.
`COC(=O)c1c(NC(=O)Cc2coc3ccc(C)cc23)sc2c1CCC2`: the survival is 59%.
To `Cc1ccc(C(=O)CSc2nc(C)cc(C)c2C(=O)Nc2cccc(C)c2)cc1` belongs 43%; to `Cc1cccc(-c2nc3c4ccccc4nc(N4CCN(c5cccc(Cl)c5)CC4)n3n2)c1`, 71%.
In the case of `CCOc1ccc(C(=O)Nc2cccc(-c3nc4cc(Cl)cc(Cl)c4o3)c2)cc1` it was 84%; in that of `Cn1cc(CCCC(=O)NCc2ccccc2Cl)c2ccccc21`, 75%; in that of `CCC(Sc1nc2cc(OC)c(OC)cc2c2nc(-c3ccccc3)nn12)C(=O)Nc1cccc(C)c1` (stereo unspecified), 80%.
For the compound `COc1ccc(Cl)cc1NC(=O)c1ccc2nc(Cc3ccccc3)oc2c1`, the survival is 101%.
In the case of `COc1cc(C2c3c(-c4ccccc4O)n[nH]c3C(=O)N2CCO)ccc1OCC(C)C` (stereo unspecified) it was 99%; in that of `COc1ccc(-c2ccc(CCC(=O)O)n2CC(=O)Nc2cccc(C(F)(F)F)c2)cc1`, 54% (active).
To `O=C(CCOc1ccccc1)N(Cc1cccnc1)c1nc2c(Cl)cccc2s1` belongs 80%; to `CN(Cc1ccccc1)C(=O)CSc1nnc(-c2cccc(Cl)c2)o1`, 85%.
With `Cc1cccc(-c2nc3c4ccccc4nc(NCc4ccccc4Cl)n3n2)c1`, the survival is 138%.
Take `Cc1ccccc1Cc1c(C)nc2c(-c3ccccc3)c(C)[nH]n2c1=O`: the survival was -3% (active).
In the case of `Clc1cccc(-n2ncc3c(N4CCC(Cc5ccccc5)CC4)ncnc32)c1` it was 83%.
To `CC(=O)N1CCC(N(Cc2ccco2)C(=O)Nc2cccc(C)c2)CC1` belongs 130%; to `Cc1ccc(CNC(=O)CN(c2ccc(C)cc2)S(=O)(=O)c2c(C)nn(C)c2C)cc1`, 73%; to `CCCCc1ccc(NC(=O)CSc2nnc3[nH]c(=O)cc(C)n23)cc1`, 95%.
In the case of `COc1cc(OC)c(NC(=O)N2CCC(CN3CCCC3)CC2)cc1Cl` it was 84%; in that of `COc1ccc(CCNC(=O)C2CCN(c3nc4ccccc4nc3C(F)(F)F)CC2)cc1OC`, 92%.
`CCOC(=O)c1c(NC(=O)c2cc(CC)on2)sc(C(C)=O)c1C`: the survival was 52%.
With `CCOc1ccc(CCNC(=O)CSc2nc3ccccc3nc2Cc2ccc(C)cc2)cc1OCC`, the survival is 112%.
In the case of `O=c1c2oc3ccccc3c2n(Cc2ccccc2F)c(=O)n1Cc1ccccc1` it was 46% (active); in that of `CC(=O)N1CCc2c(sc3c2c(=O)n(-c2ccccc2)c(=O)n3CC(=O)Nc2ccccc2)C1`, 91%; in that of `COc1ccc(-n2cc(C(=O)NCCc3cc(OC)ccc3OC)c3ccccc3c2=O)cc1`, 55% (active).
To `Cc1cc(C)n(-c2nnc(Nc3ccc(C(C)C)cc3)c3ccccc23)n1` belongs 80%.
For `Cc1ccc(CNC(=O)CSc2c(C(C)C)cnc3c2c(=O)n(C)c(=O)n3C)cc1`, the survival was 85%.
Regarding `Cc1ccc(OCC(=O)OC2=C(C(=O)c3ccccc3)N(C)S(=O)(=O)c3ccccc32)cc1`, the survival was 82%.
To `CN1C(=O)Cc2cc(S(=O)(=O)CCC(=O)Nc3ccc(OC(F)(F)F)cc3)ccc21` belongs 71%; to `COc1cc(OC)cc(-c2nc3n(n2)C(c2ccccc2F)C(C(=O)Nc2cccnc2)=C(C)N3)c1` (stereo unspecified), 45% (active); to `COC(=O)c1cc2oc(C)cc2n1Cc1cc(C)ccc1C`, -9% (active).
Regarding `O=C(COc1ccc(Cl)cc1)Nc1ccc(C(=O)OCc2cc(=O)n3ccsc3n2)cc1`, the survival was 88%.
Regarding `COc1ccc2c(Sc3ccc(Cl)cc3)c(C(=O)NCCCN3CCCCC3)[nH]c2c1`, the survival was -1% (active).
In the case of `COc1ccc(C(=O)Nc2ccccc2-c2nc(-c3ccc(OC)cc3)no2)cc1` it was 48%.
In the case of `COCCCNC(=O)c1ccc(CSc2nc3cccnc3n2Cc2ccc(OC)cc2)cc1` it was 107%; in that of `Cc1ccc(OCC(=O)Nc2ccc3nc(SCc4ccccc4)sc3c2)cc1`, 81%; in that of `CC1=C(C(N)=O)C(c2cccc(Br)c2)n2nc(SCc3ccccc3)nc2N1` (stereo unspecified), 76%.
Turning to `Cc1ccccc1NC(=O)CSc1nc2nccnc2c(=O)n1CCc1c[nH]c2ccccc12`, the survival was 40% (active).
In the case of `Cc1c(C(=O)N2CCCC2)oc2c1-c1nn(CC(=O)NC(C)c3ccccc3)cc1CC2` (stereo unspecified) it was 72%; in that of `COc1ccccc1CNC(=O)CSCc1nc(-c2ccc(OC)c(OC)c2)oc1C`, 71%; in that of `COc1ccc(CCNC(=O)CCn2c(=O)c3cccn3c3cccnc32)cc1OC`, 82%.
Consider `COc1ccc(N2CCN(C(=O)CCc3c(C)nc4cc(-c5ccc(OC)cc5OC)nn4c3C)CC2)cc1`, for which the survival is 104%.
In the case of `CN(CCC(N)=O)Cc1ccccc1` it was 75%.
With `Cc1ccc(-c2cc(C(=O)NCc3cnn(C)c3C)c3cc(Br)ccc3n2)cc1`, the survival is 36% (active).
Regarding `CCCNC(=O)c1c(NC(=O)c2ccccc2)sc2c1CCC(C(C)(C)C)C2` (stereo unspecified), the survival is 9% (active).
`Cc1ccc(Cn2cccc(NC(=O)c3ccncc3)c2=O)cc1`: the survival is 101%.
To `COc1cc(NC(=O)c2cc3nc(-c4ccc(C)cc4)cc(C(F)(F)F)n3n2)cc(OC)c1OC` belongs 41% (active); to `Cc1oc2c(C)c3oc(=O)c(CCC(=O)N4CCCCC4)c(C)c3cc2c1C`, 89%; to `CCSc1nc2ccccc2c(OCc2ccccc2Cl)c1C(=O)OC`, 64%.
In the case of `Cc1ccc(-c2nn(-c3ccccc3)c3[nH]c(=O)c(CNCCN4CCOCC4)cc23)cc1` it was 115%; in that of `CC(C)c1ccc(-c2nnn(CC(=O)OC3CCCCC3)n2)cc1`, 87%.
To `COc1cc(NC(=O)Cn2nc(C(F)(F)F)c3c2CCC3)cc(OC)c1OC` belongs 130%; to `COc1ccc(-c2cc(OC(=O)c3cccc(Cl)c3)c3c(C)oc(C)c3c(=O)c2)cc1`, 132%.
As to `Cc1ccc(C)c(N2CCN(C(=O)c3ccc4c(c3)c(C)c(C)n4C)CC2)c1`, the survival was 73%.
`Cc1ccccc1-n1nc(CO)c(C(=O)NCCc2ccccc2)n1`: the survival was 86%.
